Active and inactive are the calls of the source. How the source made its calls: active means hit-call score of the fitted dose curve at least 0.9, where 1 is the maximum; inactive means score below 0.9.
Test: APR_HepG2_MitoMass_72hr: Apredica 72-hour HepG2 Assay for Mitochondrial Mass (AID 2282924);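 further: MitoTracker Red CMXRos stain intensity per cell imaged as mitochondrial mass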
Details: high-content imaging, actives raise or lower the signal
Description: APR_HepG2_72hr is a cell-based, multiplexed-readout assay that uses HepG2, a human liver cell line, with measurements taken at 72 hours after chemical dosing in a 384-well plate.APR_HepG2_MitoMass_72hr is one of 10 assay component(s) measured or calculated from the APR_HepG2_72hr assay. It is designed to make measurements of cell phenotype, a form of morphology reporter, as detected with fluorescence intensity signals by HCS Fluorescent Imaging technology.Data from the assay component APR_HepG2_MitoMass_72hr was analyzed into 1 assay endpoint. This assay endpoint, APR_HepG2_MitoMass_72hr, was analyzed with bidirectional fitting relative to DMSO as the negative control and baseline of activity. Using a type of morphology reporter, gain or loss-of-signal activity can be used to understand changes in the signaling. Furthermore, this assay endpoint can be referred to as a primary readout, because this assay has produced multiple assay endpoints where this one serves a signaling function. To generalize the intended target to other relatable targets, this assay endpoint is annotated to the cell morphology intended target family, where the subfamily is organelle conformation.
Cells were treated with dimethyl sulfoxide (DMSO) as a solvent control at a final concentration of 0.5% v/v or with compounds in DMSO with a resulting final DMSO concentration of 0.5% v/v. Compound treatment was done at concentrations of 0.39, 0.78, 1.56, 3.12, 6.24, 12.5, 25, 50, 100, and 200 uM in duplicate on each plate. Cells were treated with compounds for 1, 24, or 72 hr. Carbonyl […] m-chloro-phenylhydrazone (CCCP) and taxol were used as positive controls for mitochondrial function and cytoskeletal stability, respectively; DMSO served as the negative control for this experiment. Cells were fixed by the direct addition of 50 uL formaldehyde in Hank's Balanced Salt Solution (HBSS) to a final concentration of 3.7%. After incubation in the fixation medium for 30 min at room temperature (293-298 K), cells were rinsed twice with HBSS and treated with cell permeabilization buffer (16 uL of 0.5% Triton X-100) for 10 min at room temperature (293-298 K) before labeling. For mitochondrial membrane potential and mitochondrial measurements, pre-fixed cells were incubated with 50 uL of MitoTracker Red CMXRos (Invitrogen) at a concentration of 250 nM for 30 min before fixation. In the remaining cases, post-fixed cells were labeled by incubation with a multiplexed mixture of primary antibodies in HBSS for 60 min at room temperature (293-298 K) to detect immunoreactivity of c-Jun (1:500), phospho-histone H3 (1:100), phospho-histone H2A.x (1:200), p53 (1:400), alpha-tubulin (1:200) and Hoechst 33342 (2 ug/mL). Cells were labeled for multiplexed imaging on two separate plates: a) Hoechst 33342, MitoTracker Red, phospho-histone H3, and alpha-tubulin, and b) Hoechst 33342, phospho-histone H2A.x, and c-Jun. A final rinse with HBSS (50 uL) was performed before analysis. The primary and secondary antibodies for the proteins were phospho-histone H3 (rabbit anti-phospho-histone H3 and FITC-donkey anti-rabbit IgG), phospho-histone H2A.x (mouse anti-phospho-histone H2A.x and FITC-donkey anti-mouse IgG), c-Jun (rabbit anti-phospho-c-Jun and Cy3-donkey anti-rabbit IgG), p53 (sheep anti-p53 and Cy5-donkey anti-sheep IgG), alpha-tubulin (mouse anti-alpha-tubulin and Cy5-donkey anti-mouse IgG). These antibodies are available as the CellCiphr HepG2 assay kit (Millipore).Digital images of each well were captured using a Cellomics ArrayScan VTI (Thermo Scientific Cellomics) (0.8 NA objective, 0.63x optical coupler, and XF-93 filter set) at 20x magnification. The images were acquired using the autofocus feature of the ArrayScan instrument, which entails the following steps. First, the camera focuses on channel 1 (Hoechst 33342), where nuclei are identified. Second, a Z offset of 1 um is used for capturing mitochondria (MitoTracker Red). […]

Row | Compound | outcome | AC50
1 | CC(C)(C)c1ccc(O)cc1 | inactive | 
2 | Cc1cccc(N)c1 | inactive | 
3 | [N-]=[N+]=[N-] | inactive | 
4 | COCCOCCO | inactive | 
5 | O=P1(N(CCCl)CCCl)NCCCO1 (stereo not given) | inactive | 
6 | c1nc[nH]n1 | inactive | 
7 | CCOc1ccc(C(C)(C)COCc2cccc(Oc3ccccc3)c2)cc1 | inactive | 
8 | CCC(C)(C)c1ccc(O)cc1 |  | 88 µM (active)
9 | CCCCN(CCCC)N=O | inactive | 
10 | CC(Cl)(Cl)C(=O)O | inactive | 
11 | O=P(Oc1ccccc1)(Oc1ccccc1)Oc1ccccc1 | inactive | 
12 | CCOP(=S)(Oc1ccc([N+](=O)[O-])cc1)c1ccccc1 (stereo not given) | inactive | 
13 | CCOC(=O)c1ccccc1C(=O)OCC | inactive | 
14 | CCC1(c2ccccc2)C(=O)N=C(O)NC1=O (stereo not given) | inactive | 
15 | O=[N+]([O-])c1ccccc1 | inactive | 
16 | CC(C)(C)OOC(C)(C)C | inactive | 
17 | ClC(Cl)(Cl)c1ccccc1 | inactive | 
18 | Cc1ccc(O)cc1C | inactive | 
19 | CCCCN(CCCC)SN(C)C(=O)Oc1cccc2c1OC(C)(C)C2 | inactive | 
20 | CCN(CC)c1ccccc1 | inactive | 

Row | Compound | outcome | AC50
21 | CCCCCCCc1ccc(O)cc1 | inactive | 
22 | CCCN(CCC)c1c([N+](=O)[O-])cc(C(C)C)cc1[N+](=O)[O-] |  | 40.9 µM (active)
23 | OCC1CO1 (stereo not given) | inactive | 
24 | Cc1ccc(N)cc1N | inactive | 
25 | Cc1ccc([N+](=O)[O-])cc1C | inactive | 
26 | c1ccc(OP(Oc2ccccc2)Oc2ccccc2)cc1 | inactive | 
27 | CSC(C)(C)C=NO | inactive | 
28 | c1ccc2c(c1)Nc1ccccc1S2 | inactive | 
29 | Nc1cc2c3c(c1)C(c1ccccc1)=N[C@@H](NC(=O)c1cccnc1)C(=O)N3CC2 | inactive | 
30 | Nc1ccc2ccccc2c1 |  | 69.8 µM (active)
31 | CN(C)C(=O)Cl | inactive | 
32 | CCNc1nc(Cl)nc(NC(C)(C)C)n1 | inactive | 
33 | O=C(O)C(Cl)Cl | inactive | 
34 | ClC1=C(Cl)C2(Cl)C3C(Cl)C(Cl)CC3C1(Cl)C2(Cl)Cl (stereo not given) |  | 136 µM (active)
35 | Nc1ccc(Cl)cc1 | inactive | 
36 | ClC(Cl)c1ccccc1 | inactive | 
37 | O=[N+]([O-])c1ccc(Cl)c(Cl)c1 | inactive | 
38 | CC(Cc1ccc(OCC(=O)O)cc1)NCC(O)c1csc(C(F)(F)F)n1 (stereo not given) | inactive | 
39 | CCOP(=S)(OCC)SCSCC | inactive | 
40 | CCCCc1ccccc1 | inactive | 
